# Columns and labels:
# Test in all cases: DAPPL (digital affinity profiling via proximity ligation, sequencing); 10 mM Tris-HCl pH 7.5, 50 mM NaCl, 1 mM DTT, 4% glycerol, room temperature, 30 min; GST-TFs on glutathione beads, 16-mer random dsDNA library, 0.1% formaldehyde crosslink after washing; high values mean tight binding
# FEV = biological target: T1, FEV (Homo sapiens, UniProt Q99581 1-238); conditions: protein: recombinant; tags: N-terminal GST; dsDNA, one strand shown
# T1 sequence: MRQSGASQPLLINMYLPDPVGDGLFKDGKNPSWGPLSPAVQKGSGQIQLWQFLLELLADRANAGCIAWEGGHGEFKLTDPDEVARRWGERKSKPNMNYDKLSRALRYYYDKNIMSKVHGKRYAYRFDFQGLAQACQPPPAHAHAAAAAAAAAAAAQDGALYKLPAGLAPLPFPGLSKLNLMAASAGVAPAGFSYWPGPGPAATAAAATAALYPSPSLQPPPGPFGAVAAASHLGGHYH
# Method in brief: (§1)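 In yeast, human transcription factors were expressed with a GST fusion, then pulled down on glutathione beads and given DNA barcodes. Pooled with a tag-only sample, they were exposed to 200 nmole of a 16-mer random double-stranded DNA library (Tris/NaCl/DTT/glycerol buffer, room temperature, 30 min), washed, crosslinked with 0.1% formaldehyde, proximity-ligated using BsaI/T4 ligase for 1 h at 37 °C, PCR-amplified and read on an Illumina NextSeq500. Each hexamer's frequency of reads for a factor, divided by the matching frequency for the tag-only sample, gives the binding signal.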
# ETV5 = ETV5 (Homo sapiens, UniProt P41161 1-510); conditions: protein: recombinant; tags: N-terminal GST; dsDNA, one strand shown
# ETV5, sequence (P41161 whole entry): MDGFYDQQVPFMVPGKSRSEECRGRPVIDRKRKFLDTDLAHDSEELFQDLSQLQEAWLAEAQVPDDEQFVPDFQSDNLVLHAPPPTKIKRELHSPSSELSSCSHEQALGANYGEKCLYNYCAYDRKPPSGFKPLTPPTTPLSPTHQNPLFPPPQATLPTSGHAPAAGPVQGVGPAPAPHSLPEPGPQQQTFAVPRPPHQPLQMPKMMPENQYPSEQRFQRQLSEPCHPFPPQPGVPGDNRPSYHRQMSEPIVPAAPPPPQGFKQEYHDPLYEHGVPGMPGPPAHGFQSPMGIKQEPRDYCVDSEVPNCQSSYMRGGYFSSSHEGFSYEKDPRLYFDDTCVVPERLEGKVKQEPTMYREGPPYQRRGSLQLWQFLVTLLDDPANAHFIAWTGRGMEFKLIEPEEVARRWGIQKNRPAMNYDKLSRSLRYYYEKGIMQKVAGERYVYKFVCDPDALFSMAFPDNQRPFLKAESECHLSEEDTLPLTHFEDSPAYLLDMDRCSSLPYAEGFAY
# Method in brief: as §1
# HSF1 = HSF1 (Homo sapiens, UniProt Q00613 1-529); conditions: protein: recombinant; tags: N-terminal GST; chain copies: 3; dsDNA, one strand shown
# HSF1, sequence (Q00613 whole entry): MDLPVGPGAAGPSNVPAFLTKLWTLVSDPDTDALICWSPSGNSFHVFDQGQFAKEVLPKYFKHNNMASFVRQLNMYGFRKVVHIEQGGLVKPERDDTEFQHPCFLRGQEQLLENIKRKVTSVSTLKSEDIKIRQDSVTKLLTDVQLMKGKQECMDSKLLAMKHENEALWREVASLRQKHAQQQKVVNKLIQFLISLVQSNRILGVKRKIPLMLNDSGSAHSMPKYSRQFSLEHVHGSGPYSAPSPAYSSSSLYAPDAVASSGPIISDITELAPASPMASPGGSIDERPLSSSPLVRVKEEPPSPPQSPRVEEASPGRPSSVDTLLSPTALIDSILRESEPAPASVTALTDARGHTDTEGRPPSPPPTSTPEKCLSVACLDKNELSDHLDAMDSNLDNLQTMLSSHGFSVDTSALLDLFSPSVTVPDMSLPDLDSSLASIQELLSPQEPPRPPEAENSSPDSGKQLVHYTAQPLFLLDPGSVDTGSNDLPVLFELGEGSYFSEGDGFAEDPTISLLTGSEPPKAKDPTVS
# Method in brief: as §1
# SPIC = biological target: T2, SPIC (Homo sapiens, UniProt Q8N5J4 1-248); conditions: protein: recombinant; tags: N-terminal GST; dsDNA, one strand shown
# T2 sequence: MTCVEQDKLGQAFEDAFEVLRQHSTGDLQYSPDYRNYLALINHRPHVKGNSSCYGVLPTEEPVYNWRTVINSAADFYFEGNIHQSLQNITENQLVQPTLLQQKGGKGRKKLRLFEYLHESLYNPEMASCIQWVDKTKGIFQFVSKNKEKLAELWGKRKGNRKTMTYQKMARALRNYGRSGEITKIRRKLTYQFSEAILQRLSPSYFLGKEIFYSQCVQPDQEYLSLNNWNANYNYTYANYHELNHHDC
# Method in brief: as §1
# ELF4 = ELF4 (Homo sapiens, UniProt Q99607 1-663); conditions: protein: recombinant; tags: N-terminal GST; dsDNA, one strand shown
# ELF4, sequence (Q99607 whole entry): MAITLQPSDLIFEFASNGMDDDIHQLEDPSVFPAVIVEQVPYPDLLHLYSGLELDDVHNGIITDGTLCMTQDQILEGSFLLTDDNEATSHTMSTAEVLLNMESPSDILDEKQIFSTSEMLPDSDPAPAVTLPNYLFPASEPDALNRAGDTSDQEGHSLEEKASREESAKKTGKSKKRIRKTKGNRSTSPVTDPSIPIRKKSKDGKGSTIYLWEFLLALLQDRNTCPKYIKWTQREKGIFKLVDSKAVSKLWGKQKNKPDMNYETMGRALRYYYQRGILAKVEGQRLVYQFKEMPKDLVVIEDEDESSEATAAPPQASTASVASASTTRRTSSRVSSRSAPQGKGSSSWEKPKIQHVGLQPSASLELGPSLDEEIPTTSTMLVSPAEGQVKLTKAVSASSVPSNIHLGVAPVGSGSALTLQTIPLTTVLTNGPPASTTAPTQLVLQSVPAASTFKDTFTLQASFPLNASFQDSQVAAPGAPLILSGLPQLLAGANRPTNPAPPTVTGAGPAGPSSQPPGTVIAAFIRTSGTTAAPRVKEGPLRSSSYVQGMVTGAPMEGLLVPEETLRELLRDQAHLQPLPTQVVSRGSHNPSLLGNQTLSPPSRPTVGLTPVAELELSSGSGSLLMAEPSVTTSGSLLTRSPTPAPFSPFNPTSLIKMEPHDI
# Method in brief: as §1
# ELK4 = biological target: T3, ELK4 (Homo sapiens, UniProt P28324-2 1-405); conditions: protein: recombinant; tags: N-terminal GST; dsDNA, one strand shown
# T3 sequence: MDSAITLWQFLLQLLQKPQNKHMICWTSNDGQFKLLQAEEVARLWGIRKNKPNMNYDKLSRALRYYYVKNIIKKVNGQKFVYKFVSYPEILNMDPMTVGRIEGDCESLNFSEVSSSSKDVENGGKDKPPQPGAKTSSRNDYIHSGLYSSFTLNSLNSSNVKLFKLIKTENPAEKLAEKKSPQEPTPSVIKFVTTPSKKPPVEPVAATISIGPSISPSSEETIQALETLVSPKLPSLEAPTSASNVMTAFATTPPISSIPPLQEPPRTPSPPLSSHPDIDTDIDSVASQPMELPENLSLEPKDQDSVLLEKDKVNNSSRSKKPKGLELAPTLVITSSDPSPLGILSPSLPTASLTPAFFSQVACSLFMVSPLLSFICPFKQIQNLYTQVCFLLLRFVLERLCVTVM
# Method in brief: as §1
# ETV2 = biological target: T4, ETV2 (Homo sapiens, UniProt O00321 1-342); conditions: protein: recombinant; tags: N-terminal GST; dsDNA, one strand shown
# T4 sequence: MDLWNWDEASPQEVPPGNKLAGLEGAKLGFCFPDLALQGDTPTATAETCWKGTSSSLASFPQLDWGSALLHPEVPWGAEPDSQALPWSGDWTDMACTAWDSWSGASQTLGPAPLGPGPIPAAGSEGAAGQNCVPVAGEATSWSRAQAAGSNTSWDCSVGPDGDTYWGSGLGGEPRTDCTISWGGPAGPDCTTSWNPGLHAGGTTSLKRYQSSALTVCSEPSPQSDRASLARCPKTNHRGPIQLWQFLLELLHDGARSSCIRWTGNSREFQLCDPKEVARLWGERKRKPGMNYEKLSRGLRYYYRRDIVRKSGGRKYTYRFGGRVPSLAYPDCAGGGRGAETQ
# Method in brief: as §1
# ELF3 = biological target: T5, ELF3 (Homo sapiens, UniProt P78545 1-371); conditions: protein: recombinant; tags: N-terminal GST; dsDNA, one strand shown
# T5 sequence: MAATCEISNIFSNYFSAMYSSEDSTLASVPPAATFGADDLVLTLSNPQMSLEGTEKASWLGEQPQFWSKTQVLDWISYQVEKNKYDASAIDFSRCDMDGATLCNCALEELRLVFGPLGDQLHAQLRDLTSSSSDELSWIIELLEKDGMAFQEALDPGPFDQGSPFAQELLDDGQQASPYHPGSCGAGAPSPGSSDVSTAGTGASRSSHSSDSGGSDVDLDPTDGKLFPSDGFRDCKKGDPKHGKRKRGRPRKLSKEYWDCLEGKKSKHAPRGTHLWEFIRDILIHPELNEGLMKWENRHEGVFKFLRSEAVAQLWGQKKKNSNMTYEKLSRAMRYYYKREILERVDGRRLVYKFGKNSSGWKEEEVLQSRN
# Method in brief: as §1
# CRX = CRX (Homo sapiens, UniProt O43186 1-299); conditions: protein: recombinant; tags: N-terminal GST; dsDNA, one strand shown
# CRX, sequence (O43186 whole entry): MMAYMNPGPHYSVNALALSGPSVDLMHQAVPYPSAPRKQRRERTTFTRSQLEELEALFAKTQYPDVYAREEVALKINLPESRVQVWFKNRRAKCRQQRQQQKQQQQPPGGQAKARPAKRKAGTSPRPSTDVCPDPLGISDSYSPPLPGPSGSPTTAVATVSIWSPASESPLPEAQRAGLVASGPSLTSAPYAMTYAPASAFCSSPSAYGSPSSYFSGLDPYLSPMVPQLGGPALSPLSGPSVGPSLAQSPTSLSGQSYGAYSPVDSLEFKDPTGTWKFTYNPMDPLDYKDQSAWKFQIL
# Method in brief: as §1
# ETV1 = ETV1 (Homo sapiens, UniProt P50549 1-477); conditions: protein: recombinant; tags: N-terminal GST; dsDNA, one strand shown
# ETV1, sequence (P50549 whole entry): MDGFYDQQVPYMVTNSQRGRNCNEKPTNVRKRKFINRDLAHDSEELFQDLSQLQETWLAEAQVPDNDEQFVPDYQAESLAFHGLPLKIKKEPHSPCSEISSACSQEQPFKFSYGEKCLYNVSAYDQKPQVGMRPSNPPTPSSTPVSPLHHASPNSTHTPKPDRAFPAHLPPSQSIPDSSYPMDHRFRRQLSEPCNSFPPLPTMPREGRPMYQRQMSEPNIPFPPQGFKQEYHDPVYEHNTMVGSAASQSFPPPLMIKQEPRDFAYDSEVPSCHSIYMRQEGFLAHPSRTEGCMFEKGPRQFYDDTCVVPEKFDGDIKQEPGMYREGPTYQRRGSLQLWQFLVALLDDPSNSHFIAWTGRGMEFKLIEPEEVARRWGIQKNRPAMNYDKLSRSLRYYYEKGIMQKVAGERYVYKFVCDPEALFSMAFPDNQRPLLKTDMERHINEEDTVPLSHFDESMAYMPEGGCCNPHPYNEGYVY
# Method in brief: as §1
# ERF = biological target: T6, ERF (Homo sapiens, UniProt P50548 1-548); conditions: protein: recombinant; tags: N-terminal GST; dsDNA, one strand shown
# T6 sequence: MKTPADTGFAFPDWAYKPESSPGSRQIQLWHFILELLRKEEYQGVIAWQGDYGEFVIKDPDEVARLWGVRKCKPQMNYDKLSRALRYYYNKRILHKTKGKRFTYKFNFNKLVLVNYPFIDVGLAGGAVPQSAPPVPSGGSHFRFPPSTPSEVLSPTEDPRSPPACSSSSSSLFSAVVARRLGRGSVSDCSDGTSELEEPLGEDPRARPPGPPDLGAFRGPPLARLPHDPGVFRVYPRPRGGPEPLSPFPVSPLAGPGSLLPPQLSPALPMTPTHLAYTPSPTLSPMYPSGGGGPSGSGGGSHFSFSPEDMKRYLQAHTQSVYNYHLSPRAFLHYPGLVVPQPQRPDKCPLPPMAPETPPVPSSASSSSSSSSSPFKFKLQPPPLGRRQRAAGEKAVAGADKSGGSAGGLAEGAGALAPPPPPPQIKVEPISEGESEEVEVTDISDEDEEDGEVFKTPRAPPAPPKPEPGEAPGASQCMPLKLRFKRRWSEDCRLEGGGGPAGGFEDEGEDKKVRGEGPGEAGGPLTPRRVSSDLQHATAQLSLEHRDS
# Method in brief: as §1
# ETV3L = biological target: T7, ETV3L (Homo sapiens, UniProt Q6ZN32 1-361); conditions: protein: recombinant; tags: N-terminal GST; dsDNA, one strand shown
# T7 sequence: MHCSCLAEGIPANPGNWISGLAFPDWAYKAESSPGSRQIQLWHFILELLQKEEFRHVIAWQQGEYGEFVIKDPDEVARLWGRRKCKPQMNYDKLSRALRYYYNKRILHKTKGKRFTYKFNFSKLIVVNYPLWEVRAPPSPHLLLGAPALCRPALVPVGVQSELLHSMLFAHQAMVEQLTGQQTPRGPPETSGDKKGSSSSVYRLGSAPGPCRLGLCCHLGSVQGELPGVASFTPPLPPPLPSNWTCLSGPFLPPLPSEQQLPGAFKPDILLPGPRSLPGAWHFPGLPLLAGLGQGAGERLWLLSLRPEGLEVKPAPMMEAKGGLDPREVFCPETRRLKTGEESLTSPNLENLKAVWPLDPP
# Method in brief: as §1
# ETS2 = biological target: T8, ETS2 (Homo sapiens, UniProt P15036 1-469); conditions: protein: recombinant; tags: N-terminal GST; dsDNA, one strand shown
# T8 sequence: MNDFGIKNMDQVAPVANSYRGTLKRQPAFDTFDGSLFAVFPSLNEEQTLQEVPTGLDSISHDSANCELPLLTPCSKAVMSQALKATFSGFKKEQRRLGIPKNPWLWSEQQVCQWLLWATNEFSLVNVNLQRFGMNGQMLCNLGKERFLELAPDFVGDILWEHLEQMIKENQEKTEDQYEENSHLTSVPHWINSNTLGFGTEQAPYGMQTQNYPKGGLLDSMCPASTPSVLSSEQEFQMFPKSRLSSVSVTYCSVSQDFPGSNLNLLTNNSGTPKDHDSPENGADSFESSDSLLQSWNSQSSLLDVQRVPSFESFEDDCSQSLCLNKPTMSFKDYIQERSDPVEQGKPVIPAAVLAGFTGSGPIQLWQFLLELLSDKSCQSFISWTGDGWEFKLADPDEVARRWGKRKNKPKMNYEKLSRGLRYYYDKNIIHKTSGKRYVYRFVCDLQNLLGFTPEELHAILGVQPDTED
# Method in brief: as §1
# SPDEF = biological target: T9, SPDEF (Homo sapiens, UniProt O95238 1-335); conditions: protein: recombinant; tags: N-terminal GST; dsDNA, one strand shown
# T9 sequence: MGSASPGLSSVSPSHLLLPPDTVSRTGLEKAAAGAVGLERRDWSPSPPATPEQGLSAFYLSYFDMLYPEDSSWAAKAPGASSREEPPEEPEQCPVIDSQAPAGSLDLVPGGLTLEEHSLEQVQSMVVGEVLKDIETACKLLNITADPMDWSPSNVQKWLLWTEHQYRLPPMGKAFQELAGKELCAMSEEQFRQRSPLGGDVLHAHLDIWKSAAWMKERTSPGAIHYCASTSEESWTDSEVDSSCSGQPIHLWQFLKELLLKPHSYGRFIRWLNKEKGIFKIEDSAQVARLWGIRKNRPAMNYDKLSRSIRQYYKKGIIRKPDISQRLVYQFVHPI
# Method in brief: as §1
# ETV7 = biological target: T10, ETV7 (Homo sapiens, UniProt Q9Y603 1-341); conditions: protein: recombinant; tags: N-terminal GST; dsDNA, one strand shown
# T10 sequence: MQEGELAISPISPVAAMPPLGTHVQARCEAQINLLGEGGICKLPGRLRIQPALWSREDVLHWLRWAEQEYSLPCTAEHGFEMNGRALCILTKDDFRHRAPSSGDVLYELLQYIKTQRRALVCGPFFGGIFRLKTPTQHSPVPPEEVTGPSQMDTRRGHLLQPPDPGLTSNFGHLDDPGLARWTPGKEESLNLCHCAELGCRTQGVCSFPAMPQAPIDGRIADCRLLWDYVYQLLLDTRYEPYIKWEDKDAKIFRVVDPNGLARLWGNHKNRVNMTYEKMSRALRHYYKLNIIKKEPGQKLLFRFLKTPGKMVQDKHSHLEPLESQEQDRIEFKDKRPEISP
# Method in brief: as §1
# ELF5 = biological target: T11, ELF5 (Homo sapiens, UniProt Q9UKW6-2 1-255); conditions: protein: recombinant; tags: N-terminal GST; dsDNA, one strand shown
# T11 sequence: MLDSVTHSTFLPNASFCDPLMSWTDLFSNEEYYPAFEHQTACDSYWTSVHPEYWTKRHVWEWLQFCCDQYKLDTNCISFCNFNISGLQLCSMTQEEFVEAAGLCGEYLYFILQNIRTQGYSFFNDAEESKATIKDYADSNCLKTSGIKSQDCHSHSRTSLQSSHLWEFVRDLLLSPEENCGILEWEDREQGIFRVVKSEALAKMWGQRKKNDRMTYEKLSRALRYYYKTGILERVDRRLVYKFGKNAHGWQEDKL
# Method in brief: as §1
# ETV3 = biological target: T12, ETV3 (Homo sapiens, UniProt P41162-2 1-143); conditions: protein: recombinant; tags: N-terminal GST; dsDNA, one strand shown
# T12 sequence: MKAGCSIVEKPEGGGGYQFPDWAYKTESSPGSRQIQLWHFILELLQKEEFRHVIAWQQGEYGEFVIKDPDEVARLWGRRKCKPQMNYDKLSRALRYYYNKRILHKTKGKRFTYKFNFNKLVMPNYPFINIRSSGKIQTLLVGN
# Method in brief: as §1
# ETV6 = ETV6 (Homo sapiens, UniProt P41212 1-452); conditions: protein: recombinant; tags: N-terminal GST; dsDNA, one strand shown
# ETV6, sequence (P41212 whole entry): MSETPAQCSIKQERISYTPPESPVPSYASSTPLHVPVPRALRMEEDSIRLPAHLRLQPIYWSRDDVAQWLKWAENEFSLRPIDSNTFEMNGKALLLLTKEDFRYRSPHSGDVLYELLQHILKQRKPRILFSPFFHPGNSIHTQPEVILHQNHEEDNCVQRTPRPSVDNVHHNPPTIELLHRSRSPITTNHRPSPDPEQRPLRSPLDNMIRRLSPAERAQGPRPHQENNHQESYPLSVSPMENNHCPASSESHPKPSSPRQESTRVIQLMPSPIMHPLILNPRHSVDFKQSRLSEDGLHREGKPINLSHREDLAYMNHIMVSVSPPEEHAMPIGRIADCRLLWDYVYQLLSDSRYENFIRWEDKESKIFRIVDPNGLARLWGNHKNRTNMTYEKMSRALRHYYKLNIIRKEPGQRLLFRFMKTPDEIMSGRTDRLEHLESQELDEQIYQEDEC
# Method in brief: as §1
sequence,measurement,setting,value
TGCACT,binding signal,FEV,"1.51 fold enrichment (6-mer frequency, TF over GST control)"
same,binding signal,ETV5,"1.37 fold enrichment (6-mer frequency, TF over GST control)"
same,binding signal,HSF1,"1.02 fold enrichment (6-mer frequency, TF over GST control)"
same,binding signal,SPIC,"1.33 fold enrichment (6-mer frequency, TF over GST control)"
same,binding signal,ELF4,"1.33 fold enrichment (6-mer frequency, TF over GST control)"
same,binding signal,ELK4,"1.31 fold enrichment (6-mer frequency, TF over GST control)"
same,binding signal,ETV2,"1.46 fold enrichment (6-mer frequency, TF over GST control)"
same,binding signal,ELF3,"1.55 fold enrichment (6-mer frequency, TF over GST control)"
same,binding signal,CRX,"1.06 fold enrichment (6-mer frequency, TF over GST control)"
same,binding signal,ETV1,"1.33 fold enrichment (6-mer frequency, TF over GST control)"
same,binding signal,ERF,"1.28 fold enrichment (6-mer frequency, TF over GST control)"
same,binding signal,ETV3L,"1.34 fold enrichment (6-mer frequency, TF over GST control)"
same,binding signal,ETS2,"1.32 fold enrichment (6-mer frequency, TF over GST control)"
same,binding signal,SPDEF,"1.4 fold enrichment (6-mer frequency, TF over GST control)"
same,binding signal,ETV7,"1.42 fold enrichment (6-mer frequency, TF over GST control)"
same,binding signal,ELF5,"1.29 fold enrichment (6-mer frequency, TF over GST control)"
same,binding signal,ETV3,"1.35 fold enrichment (6-mer frequency, TF over GST control)"
same,binding signal,ETV6,"1.41 fold enrichment (6-mer frequency, TF over GST control)"

# From paper PMC7862700, “An all-to-all approach to the identification of sequence-specific readers for epigenetic DNA modifications on cytosine”
